# About 6,000 (1.7%) of roughly 350,000 compounds were called active. Roughly 5% stayed inconclusive and do not appear here. This is one part of a sample in which actives are shown more often than they occur. Rule as the data show it: active = CPE inhibition above about 20% (passing the limit was not always enough); inconclusive = no clear call, values can overlap the other calls; tested in BHK-21 cells.
# Test: inhibitors of DENV2 cytopathic effect, primary screen, cell-based, plate reader, single concentration (AID 651640);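 also: 0% = median of neutral control wells and 100% = median of positive control wells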
# Settings: DENV2-infected cells, cytopathic effect rescue, at 9.99 µM, hits give high values
row,Structure (SMILES),CPE inhibition
1,CCCCc1nc2cc(C(=O)N3CCCCC3CCO)ccc2o1 (stereo not drawn),6.93% (inactive)
2,CCCNC(=O)C[C@H]1C[C@@H]2c3cc(NC(=O)COC)ccc3O[C@@H]2[C@@H](CO)O1,-2.37% (inactive)
3,N#Cc1ccc(-c2ccc(C3[C@H]4CNC[C@@H]3N4S(=O)(=O)c3ccccc3F)cc2)cc1 (stereo partly drawn),6.8% (inactive)
4,C[C@@H]1CN([C@H](C)CO)S(=O)(=O)c2ccc(-c3ccncc3)cc2O[C@@H]1CN(C)C(=O)CN(C)C,-2.24% (inactive)
5,O=C(c1cccnc1)N(c1cc2sc(=O)oc2c2ccccc12)S(=O)(=O)c1ccccc1,-6.54% (inactive)
6,Cc1noc(C)c1NC(=O)Nc1ccc2c(c1)C(=O)N([C@@H](C)CO)C[C@H](C)[C@H](CN(C)S(=O)(=O)c1cn(C)cn1)OCCCC[C@@H](C)O2,-4.2% (inactive)
7,Cc1ccc2c(c1)NC(=O)[C@@]1(C)[C@@H](c3ccccc3)[C@H]3COc4ccc(Cl)cc4[C@@H]3N1C2=O,82.7% (active)
8,CCC(=O)N1CC2(C1)CN(Cc1cc(F)ccc1F)[C@@H](CO)c1[nH]c3cc(OC)ccc3c12,47.6% (active)
9,CC(C)NC(=O)N1[C@@H]2CN(C(=O)Nc3ccc(F)cc3)c3ccccc3[C@@H]2[C@@H]1CO,8.2% (inactive)
10,CCCc1cn(CC[C@@H]2CC[C@@H](NS(=O)(=O)c3ccccc3Cl)[C@@H](CO)O2)nn1,-1.78% (inactive)
11,CCCNC(=O)N1C[C@@H](O)COC[C@H]2O[C@@H](CC(=O)NCCCN3CCOCC3)CC[C@@H]21,-1.62% (inactive)
12,CCS(=O)(=O)Nc1ccc(C(=O)NCCSc2ccccc2)cc1,32% (active)
13,Cc1ccccc1-c1ccc2c(c1)O[C@@H](CN(C)Cc1ccc(C(=O)O)cc1)[C@H](C)CN([C@H](C)CO)S2(=O)=O,0.324% (inactive)
14,O=C(Nc1nnc(-c2ccccc2)o1)c1cc(-c2cccs2)nc2ccccc12,-13.1% (inactive)
15,CCCN1[C@H](C(=O)N2CCCCC2)[C@@H](CO)[C@@H]2Cn3c(ccc(-c4ccccc4F)c3=O)[C@@H]21,0.279% (inactive)
16,C[C@H]1CCCCO[C@@H](CN(C)Cc2ccc3c(c2)OCO3)[C@@H](C)CN([C@@H](C)CO)C(=O)c2cc(NC(=O)c3ccccc3)ccc2O1,-5.55% (inactive)
17,C[C@@H]1CCCCO[C@H](CN(C)C(=O)NC2CCCCC2)[C@H](C)CN([C@@H](C)CO)C(=O)c2cc(NC(=O)Nc3ccc(F)cc3)ccc2O1,3.1% (inactive)
18,Cc1cc(NS(=O)(=O)c2ccc(NC(=S)NC(=O)c3ccc(F)cc3Cl)cc2)no1,78.9% (active)
19,Cc1ccc(S(=O)(=O)Nc2cccc3c2O[C@H](CN(C)CC2CCCCC2)[C@H](C)CN([C@H](C)CO)C3=O)cc1,-0.201% (inactive)
20,CN1C[C@@H]2[C@H](c3ccccc31)[C@H](CO)N2C(=O)Nc1ccc(F)cc1,-5.89% (inactive)
21,CO[C@@H]1CN(C)C(=O)c2ccc(NS(=O)(=O)c3cccc(C)c3)cc2OC[C@@H](C)NC[C@H]1C,10.6% (inactive)
22,C[C@H]1CN([C@@H](C)CO)C(=O)Cc2cc(NC(=O)Nc3ccc(F)cc3)ccc2O[C@H]1CN(C)S(=O)(=O)c1ccccc1,1.86% (inactive)

row,Structure (SMILES),CPE inhibition
1,O=C(CSc1ncnc2sccc12)N1CCN(C(=O)c2cccs2)CC1,2.68% (inactive)
2,C[C@H](CO)N1C[C@H](C)[C@H](CN(C)C(=O)Nc2ccc(C(F)(F)F)cc2)OCCCC[C@H](C)Oc2ccc(NC(=O)C3CCCCC3)cc2C1=O,21.9% (active)
3,O=C(C1CCCCC1)N1CC2(C1)[C@H](c1ccccc1)[C@@H](CO)N2CCC(F)(F)F,34.6% (active)
4,C[C@@H]1CN([C@H](C)CO)C(=O)c2cc(NC(=O)Nc3ccccc3)ccc2O[C@@H](C)CCCCO[C@H]1CN(C)Cc1ccc(C(F)(F)F)cc1,-1.92% (inactive)
5,O=C(Nc1ccccc1F)N[C@@H]1C=C[C@H](CC(=O)N2CCCCC2)O[C@@H]1CO,-0.192% (inactive)
6,C[C@@H]1CCCCO[C@H](CN(C)S(=O)(=O)c2cccs2)[C@@H](C)CN([C@H](C)CO)C(=O)c2cc(NC(=O)Nc3ccccc3)ccc2O1,9.31% (inactive)
7,COc1ccc(NC(=O)Nc2ccc3c(c2)C(=O)N([C@@H](C)CO)C[C@H](C)[C@@H](CN(C)C(=O)Nc2cccc4ccccc24)OCCCC[C@@H](C)O3)cc1,-3.89% (inactive)
8,C[C@H](CO)N1C[C@H](C)[C@@H](CN(C)Cc2cncnc2)Oc2cc(-c3ccccc3)ccc2S1(=O)=O,-3.98% (inactive)
9,COc1ccc2c3c(n(C)c2c1)[C@@H](CO)N(C(C)=O)CC31CCN(C(=O)C2CC2)CC1,-6.89% (inactive)
10,C[C@H](NC(=O)C[C@@H]1C[C@@H]2c3cc(NS(=O)(=O)c4ccc(F)cc4)ccc3O[C@@H]2[C@@H](CO)O1)c1ccccc1,2.95% (inactive)
11,C[C@H]1CN([C@@H](C)CO)S(=O)(=O)c2ccc(C#Cc3cccc(F)c3)cc2O[C@@H]1CN(C)S(=O)(=O)c1cn(C)cn1,-0.538% (inactive)
12,CO[C@@H](CN(C)C(=O)c1ccc2c(c1)OCO2)[C@@H](C)CN([C@H](C)CO)S(=O)(=O)c1ccccc1,-3.46% (inactive)
13,COc1ccc2c3c([nH]c2c1)[C@@H](CO)N(Cc1cc(F)ccc1F)CC31CCN(C(=O)C2CCC2)CC1,8.85% (inactive)
14,O=C1CCC/C=C\C[C@@H](CC(=O)N(CCO)Cc2ccccc2)C(=O)NCCO1,-1.93% (inactive)
15,CC(C)(C)NC(=O)C(CCc1ccccc1)n1c(=O)c(-c2ccccc2)nc2ccccc21 (stereo not drawn),8.63% (inactive)
16,Cc1cccc([C@H]2[C@@H]3C=CC[C@@H](C)[C@@H]3C(=O)N2Cc2ccccc2)c1,-1.21% (inactive)
17,COC(=O)CCCCCCC(=O)Nc1ccc(C2OC(CSc3nc(-c4ccccc4)c(-c4ccccc4)o3)CC(c3ccc([N+](=O)[O-])cc3)O2)cc1 (stereo not drawn),-6.28% (inactive)
18,COc1ccc(S(=O)(=O)Nc2cccc3c2O[C@H](CN(C)C(=O)NC(C)C)[C@H](C)CN([C@H](C)CO)C3=O)cc1,-8.19% (inactive)
19,COC(=O)c1c(-c2ccc(OC)cc2)c2c(c3c4ccccc4n(S(=O)(=O)c4ccc(C)cc4)c13)C(=O)N(C)C2,2.43% (inactive)
20,CCCNC(=O)C[C@@H]1CC[C@H]2[C@@H](COC[C@H](O)CN2C(=O)Nc2ccc(Cl)c(Cl)c2)O1,2.89% (inactive)
21,COc1ccc(-c2ccccc2[C@H]2[C@@H](CO)N(C(=O)C3CCC3)[C@H]2C#N)cc1,70.3% (active)
